Only some compounds are listed: those with a hit (about 4.9% of all), similar ones and a draw of the others.
UCHL1 block = inhibitors of human UCHL1 deubiquitinase; purified UCHL1, Ub-rhodamine cleavage fluorescence; Ubiquitin carboxyl-terminal hydrolase isozyme L1 (Homo sapiens), P09936; inhibition, % at 20 µM; 47,000 compounds, 0.2% hits; AID 1645859, 2021
USP7 inh = inhibitors of human USP7 deubiquitinase; Ubiquitin carboxyl-terminal hydrolase 7 (Homo sapiens), Q93009; purified USP7, Ub-rhodamine cleavage fluorescence; inhibition, % at 20 µM; 47,000 compounds, 0.3% hits; AID 1645854, 2021
USP8 block = inhibitors of human USP8 deubiquitinase; Ubiquitin carboxyl-terminal hydrolase 8 (Homo sapiens), P40818; purified USP8, Ub-rhodamine cleavage fluorescence, 30 min; inhibition, % at 20 µM; 47,000 compounds, 4.2% hits
OTUD3 inh = inhibitors of human OTUD3 deubiquitinase; purified OTUD3, Ub-rhodamine fluorescence, 2 h; inhibition, % at 25 µM; 47,000 compounds, 0.7% hits; AID 1645858, 2021
USP10 inh = inhibitors of human USP10 deubiquitinase; Ubiquitin carboxyl-terminal hydrolase 10 (Homo sapiens), Q14694; purified USP10, Ub-rhodamine fluorescence, 60 min; inhibition, % at 20 µM; 47,000 compounds, 1.1% hits; AID 1645856, 2021
* hit, by the source's call. No stated cut-off is given here; in the data, active means inhibition above about 30%; inactive means the rest.

SMILES	UCHL1 block	USP7 inh	USP8 block	OTUD3 inh	USP10 inh
COc1ccccc1C(=O)Nc1c(C(=O)N2CCOCC2)oc2ccccc12	-3.2	-22.8	0.6	-15.6	0.0
c1ccc(CNc2ccc(-c3nc(-c4ccccc4)no3)nn2)cc1	-3.0	8.9	41.6*	1.0	5.8
COc1ccc(NC(=O)c2sc3nc(-c4cccc([N+](=O)[O-])c4)cn3c2C)cc1OC	-1.6	1.2	2.3	-0.5	3.9
CC(=O)c1ccc(NC(=O)/C(=C/c2ccco2)n2nnnc2-c2ccccc2)cc1	11.5	9.6	61.9*	2.4	0.0
Cc1ccc2nc(CNc3ccc(F)cc3C)cc(=O)n2c1	31.7*	-18.7	93.0*	42.0*	23.2
O=C(NC(Cc1c[nH]c2ccccc12)c1nc2ccccc2[nH]1)c1ccccc1 (stereo unspecified)	3.7	0.3	42.4*	-21.6	-6.5
COc1cccc(Cn2nc3n(CC(C)C)c(=O)c4ccc(C(=O)NCC(C)C)cc4n3c2=O)c1	0.4	4.7	8.7	36.4*	8.4
Cc1ccccc1Cn1c(=O)n(CCC(=O)NCc2ccco2)c(=O)c2ccccc21	1.1	-6.7	38.0*	-8.8	15.6
COc1ccccc1NC(=O)Cc1csc(NC(=O)c2ccc(F)cc2)n1	-1.5	-1.3	-10.0	-0.7	-1.8
CC(C)Nc1ncnc2c1c(C(=O)N1CCOCC1)c1ccccn12	-6.0	-9.2	16.6	-15.6	-8.7
COc1ccccc1-c1nc(-c2cn(Cc3ccc(C)cc3)nn2)no1	4.5	4.0	5.5	7.7	12.8
COc1ccc(C(=O)O)cc1S(=O)(=O)N1CCCc2ccccc21	2.1	-3.0	80.4*	8.7	0.1
Cc1sc(NC(=O)Cn2nnc3ccccc32)nc1-c1ccc2c(c1)CCN2C(=O)c1ccccc1F	3.1	8.7	49.8*	2.9	55.5*
O=C(Nc1ccccc1)N1CCC2(CN(Cc3ccccc3Cl)C2)C1	-3.4	-4.2	-16.2	-5.2	0.9
Cc1cc(NC(=O)Cn2c(=O)n(Cc3ccco3)c(=O)c3ccc(C(=O)NCCc4ccccc4)cc32)n[nH]1	17.6	3.4	86.6*	76.7*	66.3*
CC(C)c1ccc(-c2nnn(CC(=O)N3CCCCC3C)n2)cc1 (stereo unspecified)	0.0	0.1	11.2	8.0	0.1
O=C1CC(c2cc(F)ccc2F)c2cc3c(cc2N1)OCCO3 (stereo unspecified)	2.4	-10.0	6.0	6.2	1.6
COc1cccc(-n2cnc3cc(C(=O)NC4CC4)ccc3c2=O)c1	10.8	-7.0	92.2*	-0.6	1.5
NCCC(=O)NC1CCN(c2nc(-c3cccnc3)nc3ccccc23)CC1	-1.9	-1.5	-40.5	-3.8	-1.0
CCCCOC(=O)c1ccc(NC(=O)C(=O)CC(=O)c2ccc(OC)cc2)cc1	-1.7	-5.2	77.3*	-20.1	7.2
O=C(CCCCn1c(=O)c2ccccc2n(CC(=O)NCCC2=CCCCC2)c1=O)NCc1ccc2c(c1)OCO2	0.3	-2.7	-0.8	-0.8	13.0
O=C(NCc1ccc(F)cc1)c1c(O)c2ccccc2[nH]c1=O	-0.9	6.3	8.1	-8.0	8.7
Cc1ccc(CNC(=O)c2c(O)c3ccccc3[nH]c2=O)cc1	0.6	10.5	39.7*	11.8	12.0
FC(F)(F)c1cnc(/C=C/Nc2ccccc2Oc2ccccc2)c(Cl)c1	-0.6	-2.3	16.9	-6.7	8.2
CC(C)CNc1ncnc2c1sc1nc(-c3ccccc3)c3c(c12)CCC3	-1.5	3.3	39.0*	13.1	0.2
SMILES	UCHL1 block	USP7 inh	USP8 block	OTUD3 inh	USP10 inh
COc1ccc(NC(=O)c2cnc(N3CCOCC3)nc2C)cc1	0.0	-0.9	7.0	2.7	1.2
O=C(Nc1ccc2c(c1)OCCO2)C1CCC(Cn2cnc3ccccc3c2=O)CC1 (stereo unspecified)	6.0	1.7	3.1	11.2	50.9*
O=C(Oc1coc(CSc2ncccn2)cc1=O)c1ccccc1Cl	0.2	-17.7	-2.5	-0.9	1.6
CNc1cc(C2CCCN(C(=O)C3CN(S(C)(=O)=O)C3)C2)ccn1 (stereo unspecified)	-3.4	-4.4	-31.2	-9.5	-2.0
Cc1ccc(C(=O)c2cn(CC(=O)Nc3ccc(F)c(F)c3)c3ccc(F)cc3c2=O)cc1	-3.1	18.6	-10.4	-40.0	12.4
Cc1nn(-c2ccc(F)cc2)cc1-c1noc(C(=O)NCc2ccco2)n1	2.7	-40.7	5.0	4.6	0.3
NC(=O)c1ccccc1NCc1cc(=O)n2cc(Cl)ccc2n1	-17.9	-19.8	-14.7	-28.9	-7.8
CC[C@@H]1CCC[C@H](C)CC[C@@H](O[C@@H]2O[C@@H](C)[C@@H](O)[C@@H](N)[C@H]2O)[C@H](CC)CCCNC1=O	17.9	20.9	3.8	36.5*	13.8
CC(=O)c1cc2c(cc1NC(=O)c1oc3c(c1C)-c1[nH]ncc1CC3)OCO2	3.8	-3.7	30.7*	-0.3	-1.0
Clc1ncc(CN2CCc3ccccc3C2)s1	2.2	0.0	35.4*	3.1	1.7
Cc1ccc(-c2ncc(C(=O)Nc3c(F)cccc3F)c(-c3ccncc3)n2)cc1	-14.3	-18.0	60.6*	-89.9	-2.6
CC(=O)N1[C@@H]2CN(C(=O)c3cccc(=O)[nH]3)[C@@H]3CCC[C@H]1[C@]3(C)C2	-2.1	2.0	-1.9	-0.1	-0.4
CCOC(=O)c1cccc(N=Cc2sc(O)c3ccccc23)c1	-152.4	-136.7	-243.2	-172.4	-5.7
Cc1cc(C)nc(SCc2cc(=O)c(OC(=O)c3ccc(F)c(F)c3)co2)n1	2.7	-34.7	34.5*	13.3	1.4
COc1ccc(C(=O)CCC(=O)N2CCCC(c3[nH]nc4nccnc34)C2)cc1C (stereo unspecified)	-7.5	-3.2	-7.7	-8.0	-7.0
COc1ccc(NC(=O)c2ccc(N3C(=O)N4CCc5c([nH]c6ccc(OC)cc56)[C@@]4(C)C3=O)cc2)cc1	7.8	8.9	30.9*	11.6	2.4
O=C(NC1CC1)c1ccc2c(=O)n(-c3ccc(F)cc3)cnc2c1	-2.5	-6.9	61.7*	-1.7	-1.3
Cc1ccc2c(Nc3cccc(F)c3)c(C(=O)N3CCOCC3)cnc2n1	-2.6	-3.2	-3.5	-9.0	-5.5
COc1cccc(Nc2nc3c(S(=O)(=O)c4ccccc4)nnn3c3ccccc23)c1	7.0	23.6	37.7*	4.5	19.7
CC(NC(=O)Cc1nnc(-c2ccccn2)o1)c1ccc(F)cc1 (stereo unspecified)	-3.5	0.0	-11.9	0.8	-3.7
O=C(O)c1nn(Cc2cc(F)cc3c2OC(c2ccccc2)OC3)c(=O)c2ccccc12 (stereo unspecified)	-1.9	-22.9	11.8	-13.0	-7.2
CC(=O)Nc1ccc(C(=O)/C=C2\NCCc3cc4c(cc32)OCCCO4)cc1	-2.6	-11.2	44.5*	-66.7	-6.1
O=C(C1CCCC1)N1CCCC1c1ccnc(Nc2ccccn2)n1 (stereo unspecified)	-3.1	-8.7	-7.0	-1.5	0.7
Cc1noc(-c2cccn(Cc3noc(-c4ccccc4C)n3)c2=O)n1	-2.2	-0.3	-9.8	13.4	-4.4

Assay outcomes from PubChem BioAssay.
